A short description of experiment [1]: Her2 expression decrease, cell viability multiplex – SKBR3 breast tumor cells, AlphaScreen, ATP viability, primary screen (AID 461;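 active means Her2 level under about 52% in both replicate screens, with viability over 70% of control, limit read from the data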;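 on Her2 level: lower value means less Her2 protein in the cells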;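 on viability: percent of carrier control wells set as 100% viability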). To be noted: SKBR3 Her2 protein level, 18-24 h, measured here: SKBR3 viability, ATP luminescence, at 10 µM. (In general: Alpha assays give light when donor and acceptor beads are brought close together.)
The target in experiment [2] is Receptor tyrosine-protein kinase erbB-2 (Homo sapiens) (UniProt P04626). The experiment is described as above. The note with it: 18-24 h, at 10 µM, stronger effect = lower value.
Experiment [3] can be described thus: reduced viability of SK-BR-3 breast cancer cells – cell-based, 24 h, human, pilot screen (AID 572).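 Further: compound exposure lasted between 18 and 24 h rather than exactly 24 h; 100% = carrier-treated control wells.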 The note with it: SK-BR-3 viability, CellTiter-Glo luminescence, at 10 µM, stronger effect = lower value.
The nature of experiment [4]: HUVEC growth inhibition – cell-based, human, primary screen (AID 575;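 active means viability at or below 30% in both replicate assays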;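 further: 100% = median of untreated cell wells with 0.1% DMSO on each plate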). To be noted: HUVEC proliferation, CellTiter-Glo luminescence, 72 h; at 10 µM; stronger effect = lower value. On the technique in general: ATP-based viability assays read luminescence as a measure of living cells.
Experiment [5] in a line: H69AR cell proliferation blockers – human, duplicate replicates, primary screen (AID 580;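 active means viability at or under a set limit in both replicates, limit being median viability minus 3 SD, cut at about 48% in these data, passing the limit was not always enough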;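 further: 100% = mean luminescence of untreated wells and 0% = no signal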). The note with it: H69AR lung tumor cells viability, ATP luminescence, 72 h; at 10 µM; stronger effect = lower value.
A short description of experiment [6]: MRP1 drug-resistance reversers in H69AR cells – cell-based, doxorubicin co-treatment, pilot screen (AID 601;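 active means viability loss from added drug above about 55%, and viability with drug at most 40%, in both replicates, limit read from the data, passing the limit was not always enough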). To be noted: CellTiter-Glo, 72 h, at 10 µM; for differential viability (reversal): stronger effect = higher value.
A short description of experiment [7]: yeast transport mutant growth inhibition pilot in 384-well plates, post-Golgi transport modulator project (AID 636; in the data active means inhibition above about 31%). The note with it: absorbance 615 nm, about 18 h, stronger effect = higher value.
A short description of experiment [8]: growth suppression of yeast trafficking mutant, preliminary HTS, modulators of trafficking downstream of Golgi apparatus project, 1536-format plate, OD 615 nm (AID 637; in the data active means inhibition above about 30%). To be noted: yeast transport mutant growth, absorbance 615 nm, 18 h; stronger effect = higher value.
A short description of experiment [9]: S. cerevisiae growth inhibition in restrictive medium, OD615, pilot screen, restrictive growth control, yeast lifespan reduction project (AID 706;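 active means growth inhibition above a set limit, 3 SD over mean compound inhibition, in both replicates, cut at about 43% in these data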;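 further: modified DeaD lifespan yeast strain shifted to restrictive glucose medium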). To be noted: OD615, 48 h, at 10 µM, stronger effect = higher value.
The nature of experiment [10]: doxorubicin toxicity protection in MRP-1 cells – H69AR cells, CellTiter-Glo, duplicate, MRP-1 activator project, pilot screen (AID 807;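 active means viability increase at or above a cutoff of the median across tested compounds plus 3 SD, cut at about 8.5% in these data, passing the limit was not always enough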;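 further: compound pretreatment 18-22 h then 72 h combined with doxorubicin; 0% = doxorubicin alone and 100% = vehicle without doxorubicin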). To be noted: H69AR viability with doxorubicin, CellTiter-Glo luminescence; at 10 µM; stronger effect = higher value.
Experiment [11] is described as follows: viability of HCT116 without oncogenic beta-catenin – human colon tumor cells, pilot screen (AID 823;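 active means cell viability at or below a set limit in both duplicate runs, the limit being the all-compound median minus 4 SD, cut at about 23% in these data, passing the limit was not always enough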;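 further: 0% = wells killed by 20 µM Hyamine and 100% = untreated DMSO cell wells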). The note with it: HCT116 beta-catenin knockout viability, CellTiter-Glo, 60 h; at 10 µM; stronger effect = lower value.
A short description of experiment [12]: viability of PTEN-null HCT116 cells – cell-based, HCT116 clonal line, CellTiter-Glo, pilot screen (AID 824;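 active means viability at or below 27.92% in each of two runs, the all-compound median minus 4 SD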;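 further: 0% = 20 µM Hyamine control and 100% = vehicle cell control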). The note with it: HCT116 PTEN-deleted viability, 60 h, at 10 µM, stronger effect = lower value.
Experiment [13] is described as follows: RAM pathway blockade in budding yeast – dse1pr::URA3 reporter, 5-FOA selection, pilot screen (AID 869;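 active means inhibition over a set limit, the all-compound mean plus 3 SD, in both replicate runs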;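 further: 0% = DMSO wells with no growth and 100% = 10 µM 1-NA-PP1 with full growth; RAM network block rescues cells from 5-FOA so hits raise OD615 growth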). The note with it: S. cerevisiae dse1pr::URA3 5-FOA growth, OD615, 2 d; at 10 µM; stronger effect = higher value; strain carries analog-sensitive mutant Cbk1 kinase.
Experiment [14] can be described thus: S. cerevisiae growth inhibition in permissive medium (OD615), pilot counter-assay for S. cerevisiae lifespan shortening project, permissive growth control (AID 705;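 active means growth inhibition above 25% in both replicates, a cutoff set 3 SD above the mean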). The note with it: OD615, 24 h, at 10 µM, stronger effect = higher value.
[15] abbreviates: H69AR cells + 2 uM doxorubicin, measured here: viability with 2 uM doxorubicin, stronger effect = lower value.
The mark [16] stands for this setting: H69AR cells, compound alone cytotoxicity.

What is called viability is a read-out of living cells in per cent, often relative to untreated cells. In general, inhibition refers to the change of the read-out against control, counted positive when it falls.

Inconclusive results are not listed. Activity calls are given as the source filed them.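 How the source made its calls, unless noted: active means viability at or below 10% of carrier control in both of two separate runs; inconclusive means viability at or below 10% in only one of the two runs; inactive means the rest.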

Chain of Receptor tyrosine-protein kinase erbB-2 (Homo sapiens) (P04626 whole entry, looked up): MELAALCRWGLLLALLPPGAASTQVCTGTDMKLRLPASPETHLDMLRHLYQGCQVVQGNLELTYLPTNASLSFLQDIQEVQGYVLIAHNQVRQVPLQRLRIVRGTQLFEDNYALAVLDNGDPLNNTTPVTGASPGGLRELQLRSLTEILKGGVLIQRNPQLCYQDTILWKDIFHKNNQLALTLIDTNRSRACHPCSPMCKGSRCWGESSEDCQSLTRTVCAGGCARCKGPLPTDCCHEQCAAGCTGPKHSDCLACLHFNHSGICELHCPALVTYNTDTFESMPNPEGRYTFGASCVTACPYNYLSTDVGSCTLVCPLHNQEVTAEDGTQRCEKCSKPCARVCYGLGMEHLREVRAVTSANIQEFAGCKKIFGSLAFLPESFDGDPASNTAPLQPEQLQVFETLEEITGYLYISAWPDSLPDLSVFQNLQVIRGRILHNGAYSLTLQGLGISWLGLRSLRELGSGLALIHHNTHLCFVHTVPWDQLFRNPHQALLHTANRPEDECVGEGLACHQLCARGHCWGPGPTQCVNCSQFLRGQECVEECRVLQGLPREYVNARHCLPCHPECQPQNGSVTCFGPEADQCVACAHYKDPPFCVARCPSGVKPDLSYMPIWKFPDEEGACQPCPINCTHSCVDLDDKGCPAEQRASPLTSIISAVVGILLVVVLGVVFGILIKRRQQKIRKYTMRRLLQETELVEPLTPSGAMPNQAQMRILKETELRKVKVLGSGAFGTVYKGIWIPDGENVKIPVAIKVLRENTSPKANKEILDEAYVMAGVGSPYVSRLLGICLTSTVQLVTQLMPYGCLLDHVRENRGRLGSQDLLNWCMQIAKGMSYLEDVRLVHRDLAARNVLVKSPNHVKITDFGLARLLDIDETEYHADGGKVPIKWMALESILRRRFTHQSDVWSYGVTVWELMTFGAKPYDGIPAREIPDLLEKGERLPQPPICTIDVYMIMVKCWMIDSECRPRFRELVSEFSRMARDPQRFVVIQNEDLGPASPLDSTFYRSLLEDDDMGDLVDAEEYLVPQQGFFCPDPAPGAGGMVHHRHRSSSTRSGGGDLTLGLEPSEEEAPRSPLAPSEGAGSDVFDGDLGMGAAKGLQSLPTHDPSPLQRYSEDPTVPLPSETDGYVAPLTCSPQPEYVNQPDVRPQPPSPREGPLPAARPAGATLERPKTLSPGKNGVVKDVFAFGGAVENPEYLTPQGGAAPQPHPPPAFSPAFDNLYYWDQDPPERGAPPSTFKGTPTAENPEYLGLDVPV

Consider `O=C(c1ccc(Br)o1)N1CCN(c2ccc3nnc(-c4ccccc4)n3n2)CC1`, for which the viability was 113% in experiment [1]; 113% (inactive) in experiment [3]; 56.6% (inactive) in experiment [4]; 75.8% (inactive) in experiment [5]; 37.1% in [6] (setting [15]); 75.8% in experiment [6] (setting [16]). The viability is 45% (inactive) in experiment [11] and 38.8% (inactive) in [12]. For the same compound, the Her2 level in [2] is 78% (inactive). In experiment [6] (H69AR cells + 2 uM doxorubicin), the differential viability (reversal) was 38.7% (inactive). The inhibition in experiment [7] was 2.82% (inactive); in experiment [8], -0.67% (inactive); in [13], 1.29% (inactive). In addition, the growth inhibition in [9] is 45.7% (active). Besides, the viability increase in [10] was -1.47% (inactive).
With `COc1ccc(/C=N/n2cc(-c3ccc(OC)cc3)nc2N)cc1`, the viability in [1] is 85%; in [3] it was 85% (inactive); in experiment [4], 82.5% (inactive); in experiment [6] (setting [15]) it was 63.6%; in experiment [6] (setting [16]), 53.3%. Further, in experiment [2], the Her2 level was 99% (inactive). In experiment [6] (H69AR cells + 2 uM doxorubicin), the differential viability (reversal) is -10.3% (inactive). The results for the inhibition in experiment [7] and in [8] were -1.41% (inactive) and -8% (inactive), respectively.
In the case of `Fc1ccc(C2C3=C(Nc4ncnn42)c2ccccc2OC3c2ccncc2)cc1` (stereo not drawn), the viability in [1] is 85.5%; in [3], 85.5% (inactive); in experiment [4] it was 86.7% (inactive); in [5], 78.8% (inactive). In addition, in experiment [2], the Her2 level was 85.5% (inactive). Besides, the inhibition was -2.11% (inactive) in [7] and -3.71% (inactive) in experiment [8].
On to `O=C(C1CCN(c2nnc(-n3cccc3)s2)CC1)N1CCN(Cc2ccc3c(c2)OCO3)CC1`, for which the viability in [1] is 78.5%; in experiment [3], 78.5% (inactive); in experiment [4], 105% (inactive); in experiment [5] it was 82% (inactive); in experiment [6] (setting [15]) it was 85.6%; in experiment [6] (setting [16]) it was 82%. Further, the values for the viability in [11] and in experiment [12] were 59.1% (inactive) and 64.8% (inactive), respectively. In [2], the Her2 level was 80.5% (inactive). In experiment [6] (H69AR cells + 2 uM doxorubicin), the differential viability (reversal) was -3.6% (inactive). The inhibition in experiment [7] was 3.59% (inactive); in experiment [8] it was 1.67% (inactive); in experiment [13], 2.78% (inactive). Besides, the growth inhibition in [14] was 10.4% (inactive); in experiment [9] it was 10.1% (inactive). Also, the viability increase in experiment [10] is -0.09% (inactive).
Consider `C=CCn1c(SCC(=O)Nc2cccc(OC)c2)nnc1-c1cccnc1`, for which the viability was 92.5% in [1]; 92.5% (inactive) in experiment [3]; 87.2% (inactive) in [4]; 95.4% (inactive) in [5]; 87.5% in experiment [6] (setting [15]); 95.4% in experiment [6] (setting [16]). Further, the viability was 99.6% (inactive) in experiment [11] and 96.8% (inactive) in experiment [12]. For the same compound, the Her2 level in [2] was 95% (inactive). Further, the differential viability (reversal) in experiment [6] (H69AR cells + 2 uM doxorubicin) was 7.9% (inactive). Besides, the values for the inhibition in experiment [7], in experiment [8] and in [13] were -6.4% (inactive), 3.33% (inactive) and 0.365% (inactive), respectively. In addition, the values for the growth inhibition in experiment [14] and in experiment [9] were -11.3% (inactive) and -8.35% (inactive), respectively. The viability increase in experiment [10] is -2.95% (inactive).
Take `CN1CCc2c(sc3c2c(=O)n(-c2ccccc2)c2nnc(SCc4ccc(F)cc4)n32)C1`: the viability is 82% in experiment [1], 82% (inactive) in [3], 109% (inactive) in experiment [4] and 102% (inactive) in experiment [5]. Besides, the Her2 level in experiment [2] is 94.5% (inactive). Besides, the inhibition in [7] was -1.95% (inactive); in experiment [8] it was 0.79% (inactive).
As to `CC(=O)O[C@]1(C(C)=O)CC[C@H]2[C@@H]3C[C@H](C)C4=CC(=O)CC[C@]4(C)[C@H]3CC[C@@]21C`, the viability in experiment [1] was 153%; in experiment [3] it was 153% (inactive); in [4] it was 83.3% (inactive); in experiment [6] (setting [15]) it was 6.83%; in [6] (setting [16]), 1.8%. Also, the Her2 level in experiment [2] was 65% (inactive). The differential viability (reversal) in experiment [6] (H69AR cells + 2 uM doxorubicin) is -5.03% (inactive).
For `C=CCN1C(=O)/C(=C2/Sc3ccccc3N2C)SC1=Nc1c(C)n[nH]c1C`, the viability was 107% in experiment [1], 107% (inactive) in experiment [3], 85% (inactive) in [4] and 75.5% (inactive) in experiment [5]. The Her2 level in experiment [2] was 86.5% (inactive). For the same compound, the figures for the inhibition in experiment [7] and in experiment [8] were -5.2% (inactive) and 0.48% (inactive), respectively.
In the case of `Cc1csc(NC(=O)CSc2nnc(Cc3cccn3C)n2-c2ccc(F)cc2)n1`, the viability was 77.5% in experiment [1]; 77.5% (inactive) in experiment [3]; 84.8% (inactive) in [4]; 89.8% (inactive) in experiment [5]; 88.8% in experiment [6] (setting [15]); 89.8% in [6] (setting [16]). The viability in [11] was 94% (inactive); in experiment [12], 95.5% (inactive). Also, the Her2 level in experiment [2] was 94% (inactive). For the same compound, in experiment [6] (H69AR cells + 2 uM doxorubicin), the differential viability (reversal) is 1.05% (inactive). In addition, the inhibition in experiment [7] was 4.67% (inactive); in experiment [8] it was -1.64% (inactive); in experiment [13], 4.11% (inactive). Besides, the growth inhibition in experiment [14] was -9.58% (inactive); in [9], -0.31% (inactive). In addition, the viability increase in [10] is -2.25% (inactive).
As to `O=c1[nH]c(=O)n([C@H]2C[C@H](O)[C@@H](CO)O2)cc1F`, the viability in experiment [1] is 89%; in [3] it was 89% (inactive); in experiment [4] it was 51.3% (inactive); in experiment [6] (setting [15]), 57%; in experiment [6] (setting [16]), 16.4%. In experiment [2], the Her2 level is 74% (inactive). Also, the differential viability (reversal) in experiment [6] (H69AR cells + 2 uM doxorubicin) was -40.6% (inactive).
Turning to `CC[C@H]1OC(=O)C[C@@H](O)[C@H](C)[C@@H](O[C@@H]2O[C@H](C)C[C@H](N(C)C)[C@H]2O)[C@@H](CC=O)C[C@@H](C)C(=O)C=C[C@]2(C)O[C@H]2[C@@H]1C`, the viability in experiment [1] is 162%; in [3], 162% (inactive); in experiment [4] it was 53.5% (inactive); in experiment [6] (setting [15]), 45.8%; in experiment [6] (setting [16]) it was 39.1%. Further, the Her2 level in [2] was 19.5% (active). Further, in experiment [6] (H69AR cells + 2 uM doxorubicin), the differential viability (reversal) was -6.67% (inactive).
For `Cc1ccccc1Cn1c(=O)c2c(nc3n2CCCN3Cc2ccccc2)n(C)c1=O`, the viability in experiment [1] was 89%; in experiment [3] it was 89% (inactive); in [4], 65.5% (inactive); in experiment [5], 78.5% (inactive). The Her2 level in [2] is 89% (inactive). Also, the inhibition in experiment [7] was -3.2% (inactive); in [8] it was -2.26% (inactive).
As for `Cc1cccc(OCC(=O)N2CCC(c3ccccc3)C2)c1` (stereo not drawn), the viability in experiment [1] is 104%; in experiment [3], 104% (inactive); in [4], 98% (inactive); in [5] it was 92.8% (inactive); in experiment [6] (setting [15]) it was 90.9%; in experiment [6] (setting [16]), 92.8%. Further, the viability is 83% (inactive) in [11] and 83.7% (inactive) in experiment [12]. Also, in experiment [2], the Her2 level is 112% (inactive). For the same compound, the differential viability (reversal) in experiment [6] (H69AR cells + 2 uM doxorubicin) was 1.84% (inactive). The inhibition in experiment [7] was -4.05% (inactive); in [8], -1.83% (inactive); in [13], 0.225% (inactive). Further, the results for the growth inhibition in experiment [14] and in experiment [9] were -17.9% (inactive) and -6.05% (inactive), respectively. Besides, the viability increase in experiment [10] is -0.58% (inactive).
Turning to `COc1ccc(/C=N/n2cnnc2SCc2ccc(OC)cc2)cc1`, the viability was 83.5% in experiment [1]; 83.5% (inactive) in experiment [3]; 87.6% (inactive) in experiment [4]; 89.9% (inactive) in experiment [5]; 96.7% in [6] (setting [15]); 89.9% in [6] (setting [16]). The viability in [11] was 90.6% (inactive); in experiment [12], 93.9% (inactive). Further, the Her2 level in [2] was 90.5% (inactive). The differential viability (reversal) in [6] (H69AR cells + 2 uM doxorubicin) was -6.8% (inactive). In addition, the results for the inhibition in experiment [7], in experiment [8] and in experiment [13] were 0% (inactive), 4% (inactive) and 2.4% (inactive), respectively. For the same compound, the growth inhibition in [14] is 4.08% (inactive); in experiment [9], 30.7% (inactive). Moreover, the viability increase in [10] is 3.56% (inactive).

The values are drawn from PubChem BioAssay.
